Test results: the supplement of paper PMC10849652
Of roughly 7,900 targets only a part is listed; those with a hit were picked by preference. About 0.6% of all pairs of compound and target were hits.

Legend:
Test in all cases: log2 fold change, soluble protein after heating vs DMSO (PISA); higher = thermal stabilisation; K562 cells, 10 uM, 30 min; active = over 0.2 and 3.5 SD of the protein, either way, in both replicates (recomputed)
[1] = compound: CC[C@@H]1C(=O)N(C)c2cnc(Nc3ccc(C(=O)NC4CCN(C)CC4)cc3OC)nc2N1C1CCCC1
Outline: (§1)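 For each measurement, 10 μM compound was applied for 30 min to K562 cells at 2×10^6 cells/mL. Aliquots were heated for 3 min across 48°C-58°C, pooled, and extracted in PBS with 0.5% NP-40 at 4°C; the supernatant after 21,000xg for 90 min was soluble protein. This was quantified by TMTpro 16plex LC-MS/MS with channel sums equalised, and thermal stability was reported relative to control samples from duplicates, on a log2 fold-change scale.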

volasertib = compound: CC[C@@H]1C(=O)N(C)c2cnc(Nc3ccc(C(=O)N[C@H]4CC[C@H](N5CCN(CC6CC6)CC5)CC4)cc3OC)nc2N1C(C)C [volasertib]
Outline: as §1

[2] = compound: CC[C@H](C)N1C=C(C2=C(C=C(C=C21)C3=CN=C(C=C3)N4CCNCC4)C(=O)NCC5=C(C=C(NC5=O)C)C)C
Outline: as §1

epoxomicin = compound: CC[C@H](C)[C@@H](C(=O)N[C@@H]([C@@H](C)O)C(=O)N[C@@H](CC(C)C)C(=O)[C@]1(CO1)C)NC(=O)[C@H]([C@@H](C)CC)N(C)C(=O)C [epoxomicin]
Outline: as §1

[3] = compound: CCn1c(C(=O)N(C2CC2)C2CC2)cc2c3c(ncn3C)c(Nc3cc(C)n(C)n3)nc21
Outline: as §1

[4] = compound: CCn1cc(-c2ccnc3[nH]c(-c4cccc(CN(C)C)c4)cc23)c(-c2ccc(NC(=O)N(C)C)cc2)n1
Outline: as §1

[5] = compound: CN(C)CC(=O)Nc1ccc2[nH]c(=O)c3ccccc3c2c1
Outline: as §1

rosiglitazone = compound: CN(CCOC1=CC=C(C=C1)C[C@H]2C(=O)NC(=O)S2)C3=CC=CC=N3 (racemic) [rosiglitazone]
Outline: as §1

[6] = compound: CN1C2=C(C3=C1C(=O)N(N=C3)CC4=CC(=CC=C4)N)SC(=C2)S(=O)C
Outline: as §1

[7] = compound: CN1CCC(CNc2ccc3ncc(-c4cccc(OC(F)(F)F)c4)n3n2)CC1
Outline: as §1

saracatinib = compound: CN1CCN(CCOc2cc(OC3CCOCC3)c3c(Nc4c(Cl)ccc5c4OCO5)ncnc3c2)CC1 [saracatinib]
Outline: as §1

sotrastaurin = compound: CN1CCN(c2nc(C3=C(c4c[nH]c5ccccc45)C(=O)NC3=O)c3ccccc3n2)CC1 [sotrastaurin]
Outline: as §1

alvocidib = compound: CN1CC[C@H](c2c(O)cc(O)c3c(=O)cc(-c4ccccc4Cl)oc23)[C@H](O)C1 [alvocidib]
Outline: as §1

Tubastatin A = compound: CN1CCc2c(c3ccccc3n2Cc2ccc(C(=O)NO)cc2)C1 [Tubastatin A]
Outline: as §1

[8] = compound: CNC(=O)C1=CC=CC=C1NC2=NC(=NC=C2Cl)NC3=C(C=C(C=C3)N4CCOCC4)OC
Outline: as §1

defactinib = compound: CNC(=O)c1ccc(Nc2ncc(C(F)(F)F)c(NCc3nccnc3N(C)S(C)(=O)=O)n2)cc1 [defactinib]
Outline: as §1

rucaparib = compound: CNCc1ccc(-c2[nH]c3cc(F)cc4c3c2CCNC4=O)cc1 [rucaparib]
Outline: as §1

[9] = compound: CNc1nc(-c2ccc3c(N)n[nH]c3c2)cc(N2C[C@@H](C(=O)NC3CCCCC3)CC[C@H]2C)n1
Outline: as §1

encorafenib = compound: COC(=O)N[C@@H](C)CNc1nccc(-c2cn(C(C)C)nc2-c2cc(Cl)cc(NS(C)(=O)=O)c2F)n1 [encorafenib]
Outline: as §1

[10] = compound: COC(=O)[C@H](CCSC)NC(=O)C1=C(C=C(C=C1)NC[C@H](CS)N)C2=CC=CC=C2
Outline: as §1

Measured: log2 fold change

ACP1 isoform 2 (UniProt P24666)
Sequence of UniProt P24666 (P24666 whole entry, looked up): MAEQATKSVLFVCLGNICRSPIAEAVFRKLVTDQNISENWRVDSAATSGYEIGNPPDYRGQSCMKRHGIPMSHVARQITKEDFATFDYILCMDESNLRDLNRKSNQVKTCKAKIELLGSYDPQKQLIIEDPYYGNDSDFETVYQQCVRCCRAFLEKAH
inactive: [1] 0.034 | volasertib 0.055 | [2] 0.063 | epoxomicin 0.012 | [3] -0.1 | [4] -0.083 | [5] 0.05 | rosiglitazone 0.027 | [6] 0.014 | [7] -0.07 | saracatinib -0.175 | sotrastaurin -0.11 | alvocidib 0.013 | Tubastatin A 0.111 | [8] 0.038 | defactinib -0.047 | rucaparib 0.019 | [9] 0.059 | encorafenib 0.064 | [10] 0.024

BCAP29 isoform 2 (UniProt Q9UHQ4)
Sequence of UniProt Q9UHQ4 (Q9UHQ4 whole entry, looked up): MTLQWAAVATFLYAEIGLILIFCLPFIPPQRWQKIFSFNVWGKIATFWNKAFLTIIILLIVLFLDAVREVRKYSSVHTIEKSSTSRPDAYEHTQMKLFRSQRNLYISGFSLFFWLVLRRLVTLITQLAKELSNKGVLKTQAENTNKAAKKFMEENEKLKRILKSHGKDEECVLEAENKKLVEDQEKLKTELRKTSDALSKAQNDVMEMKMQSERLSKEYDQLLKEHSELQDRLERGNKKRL
inactive: [1] 0.022 | volasertib 0.085 | [2] -0.072 | epoxomicin -0.096 | [3] 0.082 | [4] -0.011 | [5] -0.008 | rosiglitazone 0.045 | [6] -0.044 | [7] 0.05 | saracatinib 0.052 | sotrastaurin 0.104 | alvocidib 0.041 | Tubastatin A -0.052 | [8] 0.002 | defactinib 0.033 | rucaparib -0.043 | [9] -0.016 | encorafenib -0.026 | [10] 0.018

ALDH6A1 (UniProt Q02252)
Sequence of UniProt Q02252 (Q02252 whole entry, looked up): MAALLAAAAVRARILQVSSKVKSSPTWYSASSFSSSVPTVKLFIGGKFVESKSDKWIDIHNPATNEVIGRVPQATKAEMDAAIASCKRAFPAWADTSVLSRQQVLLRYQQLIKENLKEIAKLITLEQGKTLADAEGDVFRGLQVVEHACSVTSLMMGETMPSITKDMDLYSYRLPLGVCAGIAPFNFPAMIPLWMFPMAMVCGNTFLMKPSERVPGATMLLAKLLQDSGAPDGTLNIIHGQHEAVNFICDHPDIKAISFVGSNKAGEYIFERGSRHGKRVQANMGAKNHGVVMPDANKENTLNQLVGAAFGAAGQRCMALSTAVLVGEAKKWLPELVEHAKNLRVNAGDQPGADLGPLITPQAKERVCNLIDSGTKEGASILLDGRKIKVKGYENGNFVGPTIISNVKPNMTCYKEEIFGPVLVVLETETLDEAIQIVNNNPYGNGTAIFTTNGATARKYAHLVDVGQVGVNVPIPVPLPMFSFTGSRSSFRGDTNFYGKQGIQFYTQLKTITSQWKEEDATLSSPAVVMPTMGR
inactive: [1] 0.06 | volasertib -0.011 | [2] -0.059 | epoxomicin 0 | [3] 0.028 | [4] -0.06 | [5] -0.033 | rosiglitazone 0.093 | [6] -0.068 | [7] -0.004 | saracatinib 0.031 | sotrastaurin 0.144 | alvocidib -0.098 | Tubastatin A 0.03 | [8] 0.021 | defactinib -0.021 | rucaparib 0.021 | [9] -0.045 | encorafenib 0.024 | [10] -0.008

ACP1 (UniProt P24666)
inactive: [1] 0.084 | volasertib -0.102 | [2] -0.001 | epoxomicin 0.03 | [3] -0.034 | [4] 0.077 | [5] 0.12 | rosiglitazone 0.167 | [6] 0.099 | [7] -0.061 | saracatinib -0.031 | sotrastaurin -0.054 | alvocidib -0.111 | Tubastatin A 0.141 | [8] -0.1 | defactinib -0.044 | rucaparib 0.12 | [9] 0.123 | encorafenib 0.035 | [10] -0.111

BRIX1 (UniProt Q8TDN6)
Sequence of UniProt Q8TDN6 (Q8TDN6 whole entry, looked up): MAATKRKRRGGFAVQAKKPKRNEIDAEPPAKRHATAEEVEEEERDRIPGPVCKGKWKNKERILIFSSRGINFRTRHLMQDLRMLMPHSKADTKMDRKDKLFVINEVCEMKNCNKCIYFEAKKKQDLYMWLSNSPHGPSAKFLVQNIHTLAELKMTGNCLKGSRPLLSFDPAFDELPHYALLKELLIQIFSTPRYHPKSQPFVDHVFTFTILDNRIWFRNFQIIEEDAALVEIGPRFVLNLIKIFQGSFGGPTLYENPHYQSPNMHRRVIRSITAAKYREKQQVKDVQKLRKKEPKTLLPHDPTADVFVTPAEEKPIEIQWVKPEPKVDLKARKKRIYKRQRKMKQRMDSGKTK
inactive: [1] 0.166 | volasertib 0.317 | [2] 0.048 | epoxomicin -0.343 | [3] -0.041 | [4] 0.31 | [5] -0.143 | rosiglitazone -0.266 | [6] 0.36 | [7] 0.481 | saracatinib -0.106 | sotrastaurin -0.051 | alvocidib 0.174 | Tubastatin A 0.2 | [8] -0.154 | defactinib 0.394 | rucaparib 0.253 | [9] 0.129 | encorafenib 0.123 | [10] 0.017

ADD1 isoform 3 (UniProt P35611)
Sequence of UniProt P35611 (P35611 whole entry, looked up): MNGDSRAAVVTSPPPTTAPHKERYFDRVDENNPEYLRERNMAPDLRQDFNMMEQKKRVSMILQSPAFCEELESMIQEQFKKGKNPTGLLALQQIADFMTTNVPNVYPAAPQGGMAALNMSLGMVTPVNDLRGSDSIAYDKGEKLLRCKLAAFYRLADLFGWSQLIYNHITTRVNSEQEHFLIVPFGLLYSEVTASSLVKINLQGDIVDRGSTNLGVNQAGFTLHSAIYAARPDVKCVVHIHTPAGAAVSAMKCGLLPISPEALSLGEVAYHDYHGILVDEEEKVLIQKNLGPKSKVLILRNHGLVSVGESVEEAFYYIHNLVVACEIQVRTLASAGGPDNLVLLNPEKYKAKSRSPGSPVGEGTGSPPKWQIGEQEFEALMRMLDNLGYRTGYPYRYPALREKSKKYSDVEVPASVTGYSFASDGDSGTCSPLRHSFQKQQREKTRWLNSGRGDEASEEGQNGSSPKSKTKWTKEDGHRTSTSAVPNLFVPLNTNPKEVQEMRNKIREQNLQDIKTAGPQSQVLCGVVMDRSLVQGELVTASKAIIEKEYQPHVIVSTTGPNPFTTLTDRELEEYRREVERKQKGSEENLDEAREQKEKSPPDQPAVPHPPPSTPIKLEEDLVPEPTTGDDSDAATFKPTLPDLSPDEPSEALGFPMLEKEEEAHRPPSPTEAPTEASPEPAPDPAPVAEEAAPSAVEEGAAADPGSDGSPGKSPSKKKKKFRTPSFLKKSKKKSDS
inactive: [1] 0.077 | volasertib 0.015 | [2] -0.015 | epoxomicin -0.012 | [3] -0.007 | [4] 0.011 | [5] -0.039 | rosiglitazone -0.004 | [6] -0.055 | [7] 0.053 | saracatinib 0.095 | sotrastaurin -0.031 | alvocidib -0.088 | Tubastatin A -0.002 | [8] 0.008 | defactinib -0.039 | rucaparib -0.018 | [9] 0 | encorafenib -0.024 | [10] 0.031

ALG3 (UniProt Q92685)
Sequence of UniProt Q92685 (Q92685 whole entry, looked up): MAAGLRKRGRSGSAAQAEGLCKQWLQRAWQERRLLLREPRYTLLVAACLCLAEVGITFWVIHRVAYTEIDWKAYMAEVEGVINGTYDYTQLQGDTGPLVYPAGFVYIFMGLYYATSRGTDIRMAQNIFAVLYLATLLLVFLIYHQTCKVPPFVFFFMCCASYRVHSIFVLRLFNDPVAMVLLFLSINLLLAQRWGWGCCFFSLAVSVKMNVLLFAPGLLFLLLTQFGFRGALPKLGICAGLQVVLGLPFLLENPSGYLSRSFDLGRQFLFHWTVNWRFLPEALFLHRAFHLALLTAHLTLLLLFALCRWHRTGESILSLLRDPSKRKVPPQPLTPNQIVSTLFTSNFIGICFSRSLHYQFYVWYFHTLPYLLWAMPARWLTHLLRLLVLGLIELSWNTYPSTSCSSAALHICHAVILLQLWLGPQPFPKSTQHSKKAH
inactive: [1] 0.005 | volasertib -0.164 | [2] 0.02 | epoxomicin 0.039 | [3] -0.022 | [4] -0.037 | [5] -0.002 | rosiglitazone 0.049 | [6] -0.028 | [7] 0.033 | saracatinib 0.145 | sotrastaurin -0.047 | alvocidib 0.055 | Tubastatin A -0.056 | [8] 0.116 | defactinib 0.009 | rucaparib 0.1 | [9] 0.056 | encorafenib 0.076 | [10] 0.013

AUP1 (UniProt Q9Y679)
Sequence of UniProt Q9Y679 (Q9Y679 whole entry, looked up): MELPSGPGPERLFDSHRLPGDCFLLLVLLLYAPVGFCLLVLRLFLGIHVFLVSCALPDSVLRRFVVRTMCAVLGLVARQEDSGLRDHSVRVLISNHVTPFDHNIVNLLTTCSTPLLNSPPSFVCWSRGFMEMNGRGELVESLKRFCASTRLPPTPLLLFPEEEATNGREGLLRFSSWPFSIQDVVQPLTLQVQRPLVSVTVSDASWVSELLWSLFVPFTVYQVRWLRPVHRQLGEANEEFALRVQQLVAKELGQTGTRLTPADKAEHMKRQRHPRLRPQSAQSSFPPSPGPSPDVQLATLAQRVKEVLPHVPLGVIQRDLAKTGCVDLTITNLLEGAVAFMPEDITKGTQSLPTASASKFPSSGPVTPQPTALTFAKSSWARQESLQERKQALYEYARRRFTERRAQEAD
active: [7] -0.24
inactive: [1] -0.132 | volasertib -0.253 | [2] 0.032 | epoxomicin 0.046 | [3] -0.002 | [4] -0.028 | [5] 0.089 | rosiglitazone 0.12 | [6] 0.014 | saracatinib 0.052 | sotrastaurin -0.116 | alvocidib -0.062 | Tubastatin A 0.031 | [8] -0.062 | defactinib -0.015 | rucaparib -0.04 | [9] -0.041 | encorafenib 0.029 | [10] -0.037

ALDH9A1 (UniProt P49189)
Sequence of UniProt P49189 (P49189 whole entry, looked up): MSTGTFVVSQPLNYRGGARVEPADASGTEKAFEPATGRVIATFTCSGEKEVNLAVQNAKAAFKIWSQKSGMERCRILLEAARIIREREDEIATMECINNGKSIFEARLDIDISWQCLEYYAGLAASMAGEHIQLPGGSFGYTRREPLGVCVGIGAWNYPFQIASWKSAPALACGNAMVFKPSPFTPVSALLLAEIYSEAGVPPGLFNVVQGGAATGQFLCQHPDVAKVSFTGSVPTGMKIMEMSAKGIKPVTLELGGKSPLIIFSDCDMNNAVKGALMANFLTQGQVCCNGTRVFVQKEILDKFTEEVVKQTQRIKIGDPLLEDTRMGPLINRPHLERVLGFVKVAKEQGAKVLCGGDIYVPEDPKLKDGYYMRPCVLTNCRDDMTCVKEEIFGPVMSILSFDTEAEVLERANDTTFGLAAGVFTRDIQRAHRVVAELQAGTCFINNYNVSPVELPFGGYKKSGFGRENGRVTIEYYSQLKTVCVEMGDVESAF
inactive: [1] -0.035 | volasertib 0.009 | [2] 0.111 | epoxomicin -0.011 | [3] 0.095 | [4] -0.005 | [5] 0 | rosiglitazone -0.062 | [6] -0.015 | [7] 0.016 | saracatinib 0.005 | sotrastaurin 0.032 | alvocidib -0.088 | Tubastatin A -0.019 | [8] 0.016 | defactinib -0.008 | rucaparib -0.014 | [9] -0.041 | encorafenib 0.023 | [10] -0.058
